# Screening data from PubChem.
# WRN helicase inh: blocks human WRN helicase. Q14191. WRN helicase unwinding, fluorescent forked duplex, kinetic. Potency, µM (titrated, usually from 114 µM), inactives show at the highest dose activity change, negative = inhibition, hits mostly inhibitors. 360,000 tested, 0.46% active. AID 651768; further: nearly all actives have a fitted effect of over 55% in size
#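 Primary qHTS, 1536-well format. 20 nM WRN + compound, 15 min RT; start with 100 nM forked fluorophore/quencher duplex, 2 mM ATP (final); kinetic read ex 525/em 598 nm.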
# RECQ1 inh: blocks DNA unwinding by human RECQ1 | AID 2549 | 240,000 tested, 0.54% active | Potency, µM (highest dose often 57.3 µM), inactives show at the highest dose activity, negative = inhibition, actives largely listed as inhibitors | RECQ1 DNA unwinding, red fluorescence kinetic read | P46063;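 further: plate controls were vehicle for no effect and no enzyme for full effect; nearly all actives have a fitted effect of over 30% in size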
#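 RECQ1T1 50 nM; forked duplex (20 bp + 30-nt ss tails) 200 nM, ATP 2 mM final; pH 8.0, 2 mM MgCl2, 2.5 ug/ml poly(dI-dC); 15 min compound preincubation; discontinuous kinetic read over 2 h at RT.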
# APE1 inh: inhibitors of human APE1 endonuclease; P27695; recombinant APE1, TAMRA/BHQ-2 abasic DNA cleavage fluorescence; Potency, µM (doses to about 65.8 µM), without a hit: top-dose activity change, negative = inhibition, actives largely listed as inhibitors; 350,000 tested, 0.35% active;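 further: plate controls were vehicle for no effect and reference inhibitor for full effect; nearly all actives have a fitted effect of over 55% in size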
# Target sequence (P27695 whole entry, looked up): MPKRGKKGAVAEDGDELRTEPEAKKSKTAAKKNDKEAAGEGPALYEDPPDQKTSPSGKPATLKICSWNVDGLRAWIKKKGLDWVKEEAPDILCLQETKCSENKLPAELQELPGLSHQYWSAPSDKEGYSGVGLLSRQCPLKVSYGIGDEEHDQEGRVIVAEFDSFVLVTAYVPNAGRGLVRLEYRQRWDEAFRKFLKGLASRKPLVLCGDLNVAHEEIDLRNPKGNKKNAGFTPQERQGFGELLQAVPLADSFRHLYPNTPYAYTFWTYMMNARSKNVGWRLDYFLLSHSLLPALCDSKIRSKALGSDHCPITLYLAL
#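 Activity was derived from the fluorescence gain between first and third kinetic reads (60 s intervals, ex 525/em 598 nm) after 50 nM THF-abasic TAMRA/BHQ-2 duplex was added to 0.75 nM APE1 preincubated 15 min with compound.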
# TRb-SRC2 inh: disrupts binding of human TR beta to SRC2; P10828; 280,000 tested, 0.065% active; Potency, µM (series often up to 106 µM), without a hit: top-dose activity change, negative = inhibition, most hits filed as inhibitors; AID 1469; TRbeta-SRC2 peptide binding, fluorescence polarization; receptor liganded with 1 µM T3;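 further: plate controls were bound peptide for no effect and peptide without receptor for full effect; nearly all actives have a fitted effect of over 50% in size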
# Target sequence (P10828 whole entry, looked up): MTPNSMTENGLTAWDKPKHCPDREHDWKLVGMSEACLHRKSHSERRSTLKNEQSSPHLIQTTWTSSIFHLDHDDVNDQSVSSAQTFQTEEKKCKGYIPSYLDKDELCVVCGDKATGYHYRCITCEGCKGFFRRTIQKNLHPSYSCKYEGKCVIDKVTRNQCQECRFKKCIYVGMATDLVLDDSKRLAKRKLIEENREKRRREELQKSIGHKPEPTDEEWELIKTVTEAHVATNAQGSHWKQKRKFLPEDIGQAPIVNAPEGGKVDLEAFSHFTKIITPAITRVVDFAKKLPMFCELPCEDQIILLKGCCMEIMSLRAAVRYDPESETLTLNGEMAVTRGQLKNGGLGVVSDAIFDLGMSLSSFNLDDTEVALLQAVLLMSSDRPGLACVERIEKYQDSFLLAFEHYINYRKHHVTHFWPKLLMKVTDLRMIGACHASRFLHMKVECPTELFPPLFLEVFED
#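 Fluorescence polarization of 20 nM Texas Red SRC2 peptide (20-aa NR interaction domain) bound to 0.6 uM human TRb ligand-binding domain, with 1 uM T3, after 5 hr at ambient temperature; inhibition seen as decreased polarization.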
# TexasRed fluor: alters Texas Red total fluorescence, flagging assay interference; AID 1479; TRb/SRC2 Texas Red total fluorescence interference; 280,000 tested, 0.29% active; Potency, µM (top dose mostly 106 µM), for the others: top-dose fluorescence change, negative = quenching; active means well fitted curve in either direction with a large enough effect; inconclusive means small, poorly fitted or top-dose-only effect
#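 Human TRβ ligand-binding domain (0.6 uM) and Texas Red SRC2 peptide (20 nM) in Tris buffer with 1 uM T3 and 5% DMSO were incubated with pinned compound for 5 hr at ambient temperature. Total fluorescence was computed as S + 2P (555/632 nm).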
# BLM inh: blocks DNA unwinding by human BLM helicase; 350,000 tested, 0.2% active; recombinant BLM DNA unwinding, fluorescence dequenching; AID 2528; Potency, µM (highest dose often 56.1 µM), inactives show at the top dose activity change, negative = inhibition, actives largely listed as inhibitors;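 further: plate controls were vehicle for no effect and no enzyme for full effect; nearly all actives have a fitted effect of over 35% in size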
# Numbers without * were called inactive; i = inactive; ? = inconclusive; . = no result shown; ! = repeats disagree; [ ] = dose if it differs, or a comment. This is a sample that favours compounds with a hit; in the whole collection about 0.91% have one here. Unless noted, the call rests on the fitted dose curve; in most records, active means well fitted curve in the direction sought with a large enough effect; inconclusive means small, poorly fitted or top-dose-only effect, or another doubt; inactive means no such curve, though single readings can be large; an effect the other way counts as inactive or inconclusive. Unless noted, on the % scale 0 is the no-effect control and ±100 the full control effect; potency means the concentration at half of the fitted maximal effect.
SMILES,WRN helicase inh,RECQ1 inh,APE1 inh,TRb-SRC2 inh,TexasRed fluor,BLM inh
O=C1NC(=O)C(=Cc2ccc(N3CCN(C(=O)c4ccccc4)CC3)c([N+](=O)[O-])c2)C(=O)N1,?,0%,8%,-7%,-3%,4%
CCOc1cc(C=C2C(=O)NC(=S)NC2=O)ccc1O,50µM*,.,.,.,.,.
CCNc1nc(NCC)nc(SC)n1,.,.,.,-10%[201 µM],-15%[201 µM],.
COCCN1C(=O)NC(=O)/C(=C\c2ccc(F)cc2)C1=O,8%,i,?,-1%,1%,-2%
CC(C)C(C(=O)OC(C#N)c1cccc(Oc2ccccc2)c1)c1ccc(Cl)cc1 (stereo not given),.,.,.,9%[201 µM],0%[201 µM],.
COc1cc(OC)c(OC)cc1/C=C1\C(=O)NC(=O)N(Cc2ccccc2)C1=O,79µM*,-1%,-2%,3%,1%,0%
CC1CCCCC1NC(=O)Nc1ccccc1 (stereo not given),.,.,.,1%[201 µM],3%[201 µM],.
O=[N+]([O-])c1ccc(Oc2ccc(C(F)(F)F)cc2[N+](=O)[O-])cc1,.,.,.,-1%[201 µM],0%[201 µM],.
O=C(NC(=O)c1c(F)cccc1F)Nc1cc(Cl)c(OC(F)(F)C(F)F)c(Cl)c1,.,.,.,7%[201 µM],-2%[201 µM],.
COCC(=O)N(c1c(C)cccc1C)N1CCOC1=O,.,.,.,6%[201 µM],2%[201 µM],.
CN(C)[C@@H]1C(=O)C(C(N)=O)=C(O)[C@@]2(O)C(=O)C3=C(O)c4c(O)cccc4[C@@](C)(O)C3C[C@@H]12 (stereo not given in full),-8%,.,0%,.,.,.
CC(C)CCn1c(N)c(C(=O)OCC2CCCO2)c2nc3ccccc3nc21 (stereo not given),-6%,-6%,0%,-2%,-6%,-5%
CC(C)(c1ccccc1)c1cc(-n2nc3ccccc3n2)c(O)c(C(C)(C)c2ccccc2)c1,.,.,.,-2%[201 µM],-4%[201 µM],.
O=C1C=Cc2ccccc2C1=O,.,28µM*,?,?,?,-1%
CNC(=O)O/N=C/C(C)(C)S(C)(=O)=O,.,.,.,1%[201 µM],2%[201 µM],.
Cc1ccc(/C=C2\C(=O)NC(=S)N(c3ccc(F)cc3)C2=O)s1,50µM*,-2%,4%,0%,0%,-2%
CCc1ccc(N2C(=O)NC(=O)/C(=C/c3cccn3CCOc3ccc(C)cc3)C2=O)cc1,-2%,?,?,8%,-15%,-14%
CCOP(=O)(OCC)SCSC(C)(C)C,.,.,.,6%[201 µM],-2%[201 µM],.
COc1ccc(CN2C(=O)NC(=O)/C(=C\c3cc(OC)c(OC)c(OC)c3)C2=O)cc1,50µM*,-17%,7%,-1%,0%,-4%
O=c1nc(/C=C/c2ccc(Cl)cc2Cl)cc(C(F)(F)F)[nH]1,50µM*,.,14%,.,.,-14%
CC(C)=CCCC1(C)C=Cc2c(O)c3c(c(CC=C(C)C)c2O1)OC12C(=CC4CC1C(C)(C)OC2(C/C=C(/C)C(=O)O)C4O)C3=O (stereo not given),.,-11%,1%,-1%,-2%,22µM*
CCN1C(=O)NC(=O)/C(=C/c2cc(C)n(-c3sc(C)c(C)c3C#N)c2C)C1=O,?,-3%,7%,-4%,-5%,?
Cc1cccc2c1=NC(=O)/C(=C/c1c(O)[nH]c(=O)[nH]c1=O)C=2,50µM*,-2%,-2%,-15%,?,5%
Cc1ccc(/C=C2\C(=O)NC(=S)N(c3ccccc3F)C2=O)s1,50µM*,-1%,3%,2%,-3%,-6%
C=CCn1c(O)c(/C=C2/C=CC=N2)c(=O)[nH]c1=O,-4%[11.6 µM],11µM*,-3%,-2%,-20%,0%
SMILES,WRN helicase inh,RECQ1 inh,APE1 inh,TRb-SRC2 inh,TexasRed fluor,BLM inh
O=[N+]([O-])/C=C/c1c(Cl)cccc1Cl,32µM*,.,.,.,.,.
CCOP(=O)(OCC)SCSP(=S)(OCC)OCC,.,.,.,0%[201 µM],-2%[201 µM],.
CCC1(Oc2ccccc2)C(=O)NC(=O)NC1=O,0%,.,.,.,.,.
O=C(O)c1ccccc1SCC(=O)N1c2ccccc2Sc2ccccc21,10%,-5%,6%,-19%[53 µM],0.089µM*[quencher],2%
NC1C=CC=C(C(=O)O)C1 (stereo not given),0%,-13%,13µM*!,-8%,?,.
Cn1cc(-c2ccccc2)c(=O)c(-c2cccc(C(F)(F)F)c2)c1,.,.,.,6%[201 µM],2%[201 µM],.
CCC1(C)OC(c2ccccc2)=C/C(=C/C=C2C(=O)NC(=O)NC2=O)O1 (stereo not given),?,8.9µM*,5%,-1%,11%,-23%
CCC[CH2][Sn]([CH2]CCC)[CH2]CCC,.,.,.,1%[201 µM],2%[201 µM],.
CCOP(=S)(OCC)SCC(=O)NC(C)C,.,.,.,5%[201 µM],-3%[201 µM],.
O=C1NC(=S)N(Cc2ccco2)C(=O)/C1=C\c1cccs1,.,7.1µM*,3.5µM*,?,?,28µM*
CCCCC/C=C\C/C=C\C/C=C\C/C=C\CCCC(=O)O,.,2.2µM*!,?,-8%,-2%,?
Cn1cccc1/C=C1\C(=O)NC(=O)N(CCC2=CCCCC2)C1=O,1%,40µM*,-7%,-4%,1%,-2%
CCOP(=S)(Oc1cnc(C(C)(C)C)nc1)OC(C)C (stereo not given),.,.,.,-2%[201 µM],-1%[201 µM],.
CC(C)c1ccc(N2C(=O)NC(=O)/C(=C\c3cnc(-c4ccccc4)nc3)C2=O)cc1,?,i,6%,1%,1%,1%
O=C1C(Cl)=C(Cl)C(=O)c2ccccc21,.,.,.,-8%[201 µM],-9%[201 µM],.
CCN(CC)c1ccc(/C=C2/C(=O)NC(=O)N(Cc3ccco3)C2=O)cc1,56µM*,32µM*,?,?,27%,-1%
COC(=O)C(C)Oc1ccc(Oc2ccc(Cl)cc2Cl)cc1 (stereo not given),.,.,.,3%[201 µM],2%[201 µM],.
CC(C)(C)C(=O)[C@@H](Oc1ccc(Cl)cc1)n1cncn1,.,.,.,3%[201 µM],-1%[201 µM],.
CC(C)=C[C@@H]1[C@@H](C(=O)OCN2C(=O)C3=C(CCCC3)C2=O)C1(C)C,.,.,.,5%[201 µM],-2%[201 µM],.
CN(C)c1ccc(/C=C2\C(=O)NC(=O)N(CCc3ccc(F)cc3)C2=O)cc1,?,i,1%,3%,0%,-4%
CCc1ccc(-n2c(O)c(/C=N/N3CCCCC3c3cccnc3)c(=O)[nH]c2=O)cc1 (stereo not given),-7%,-3%,6%,2%,0%,3%
O=C1NC(=O)N(Cc2ccccc2)C(=O)/C1=C/C=C/c1ccco1,50µM*,11µM*,?,18%,17%,-30%
Cc1ccc(N2C(=O)/C(=C/c3ccc(CN(CCC#N)S(C)(=O)=O)o3)C(=O)NC2=S)cc1,50µM*,?,?,14%,7%,-6%
COc1cc2c(cc1OC)-c1c(O)c(OC)cc3c1[C@H](C2)N(C)CC3,.,-9%,?,40µM*,?,?
